Bioassay records deposited in PubChem BioAssay by Broad Institute.
The list is not random: actives were taken first. Their share in the collection is about 2.8%.
Shn3 inh set2 = reduction of Shn3 3'UTR firefly luciferase signal, primary screen, Schnurri-3 inhibitor project, cell-based, Clone20 osteoblasts, set 2 | Clone20 osteoblast Shn3 3'UTR firefly luciferase, 24 h | inhibition, % at 12.5 µM | actives 0.52% (n = 360,000) | AID 588674, 2011;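 active = mean inhibition of at least 75% with every replicate also reaching 75%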;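 note: 0% = median of neutral control wells and 100% = pilot-screen positive control compound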
Env fusion inh = inhibitors of HIV-1 Env-driven cell-cell fusion, primary screen, HeLa-JRFL effector, CEM21 target cells, luciferase | actives 1.1% (n = 360,000) | inhibition, % at 12.3 µM | AID 651610, 2012;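 active = mean replicate inhibition score of at least 50 and every replicate individually at or above 50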;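 note: 0% = plate neutral controls and 100% = maraviroc near 300 nM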
N-glyco inh = increase of ERlucT glycosylation luciferase signal, primary screen, N-linked glycosylation inhibitor project, D54 ERlucT cells, luminescence, set 2; reporter increase, % at 12.5 µM; actives 0.23% (n = 360,000); AID 588692, 2011; D54 ERlucT glycosylation luciferase reporter, 24 h; percent of 100 nM tunicamycin response;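 active = mean luciferase reporter signal, scaled so untreated is 0 and the glycosylation-blocking control 100, at or above a set limit in every replicate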;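 note: luciferase carries N-glycosylation sites so blocking glycosylation raises the light; 0% = median of neutral control wells and 100% = median of 100 nM tunicamycin wells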
PAX8 reporter = inhibitors of PAX8-driven TPO luciferase reporter, primary screen, RMG-I cells, single concentration. SteadyGlo, 24 h. inhibition, % at 12.6 µM. actives 1.2% (n = 360,000). AID 652154, 2013;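 active = mean replicate inhibition at least 60% with every replicate also reaching 60%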;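 note: luciferase light reporting Pax8 driven TPO promoter activity; plate controls were median of neutral control wells for no effect and mitoxantrone controls for full effect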
EBV LMP1 NFkB = EBV LMP1-driven NF-kappaB luciferase reporter inhibitors, primary screen, cell-based, luminescence, single point; AID 504558, 2011; actives 0.69% (n = 350,000); LMP1-induced NF-kappaB luciferase reporter cells; inhibition, % at 12.5 µM; in the data active = inhibition above about 41%;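 note: 0% = neutral control wells and 100% = reference inhibitor control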
NSD2 inh = NSD2 histone methyltransferase inhibitors, primary screen, biochemical, AlphaScreen, single concentration, set 2; Histone-lysine N-methyltransferase NSD2 (Homo sapiens), O96028; NSD2 peptide methylation, 120 min; inhibition, % at 12.5 µM; actives 0.54% (n = 310,000); AID 743445, 2014; in the data active = inhibition above about 50%
The depositor's hits bear a star; x = no result shown; ! = repeats disagree; [ ] = dose if it differs, or a comment.

SMILES	Shn3 inh set2	Env fusion inh	N-glyco inh	PAX8 reporter	EBV LMP1 NFkB	NSD2 inh
COc1ccc(-c2cn[nH]c2-c2ccc(OC)cc2O)cc1	20.8	58.3*	-12.4	-22.3	32.4	3.4
CCc1ccc(-c2cc(C)no2)cc1S(=O)(=O)NCCCN1CCN(c2ccccc2)CC1	56.6	48.9	-2.4	60.7*	3.0	-0.1
COc1ccc(NC(=O)N(C)C[C@@H]2OCCCC[C@@H](C)Oc3ccc(NS(=O)(=O)c4ccccc4)cc3C(=O)N([C@H](C)CO)C[C@@H]2C)cc1	x	-16.5[16.7 µM]	x	-4.7	x	x
CC(C(=O)NC(C)(C)C)n1c(C(c2ccccc2)c2ccccc2)nc2ccccc21 (stereo not drawn)	x	87.0*	x	10.2	x	x
CN([C@@H](C(=O)OC(C)(C)C)c1ccccc1)S(=O)(=O)c1cccc(S(=O)(=O)N(C)[C@@H](C(=O)OC(C)(C)C)c2ccccc2)c1	47.0	14.9	-11.7	3.3	-5.0	x
CCOC(=O)C1C(=O)OC(C)(C)C1C(CC)C(=O)c1ccccc1 (stereo not drawn)	-16.5	-0.8	0.3	-0.1	10.0	13.5
CN(C)C(=O)C[C@@H]1C=C[C@@H](NC(=O)C2CCC2)[C@H](CO)O1	x	13.8[16.7 µM]	x	-9.1	x	x
CCOC(=O)C(=Cc1ccc(N(C)C)cc1)C(=O)c1ccccc1	15.4	-14.3	-0.8	-9.5	x	1.3
COc1ccc(-n2nc(C(=O)NCC(=O)Nc3cc(OC)c(OC)c(OC)c3)c3ccccc3c2=O)cc1Cl	67.2	22.0	-0.1	80.9*	37.4	-0.9
O=C(c1ccccc1F)N1CC(=O)N2[C@H](CO)[C@H](c3ccc(-c4ccccc4)cc3)[C@@H]2C1	x	x	x	-19.2	x	x
COc1ccc(S(=O)(=O)Nc2ccc3c(c2)C(=O)N([C@H](C)CO)C[C@H](C)[C@@H](CN(C)S(=O)(=O)c2ccc(F)cc2)OCCCC[C@H](C)O3)cc1	x	7.0[16.7 µM]	x	75.7*	x	x
Brc1ccc(COc2ncnc3ccccc23)cc1	3.8	-5.3	-0.4	2.4	-9.0	-4.1
CC1Cc2ccccc2N1c1ncnc(N)c1[N+](=O)[O-] (stereo not drawn)	15.8	65.5*	-14.2	-15.4	75.8*	9.1
C[C@@H]1CCCCO[C@H](CN(C)Cc2ccc(C(F)(F)F)cc2)[C@@H](C)CN([C@@H](C)CO)C(=O)c2cc(NC(=O)c3ccccc3)ccc2O1	x	14.5[16.7 µM]	x	90.8*	x	x
Nc1ccc2cccc(O)c2c1	9.8	-21.1	0.6	-31.1	-7.5	-2.9
CC(C)N=C(NS(=O)(=O)c1ccccc1)C(Cl)(Cl)Cl	45.3	-106.6	7.5	96.4*	-1.9	-0.5
CC(C)NC(=O)Nc1ccc2c(c1)C(=O)N([C@@H](C)CO)C[C@@H](C)[C@H](CN(C)Cc1ccc(C(F)(F)F)cc1)O2	x	x	x	-9.5	x	x
CCOC(=O)c1c(N)n(CCOC(=O)c2cccs2)c2nc3ccccc3nc12	2.8	x	3.0	x	11.3	x
COc1cccc(/C=N\NC(=O)c2ccc(Cn3cc(Br)c([N+](=O)[O-])n3)o2)c1O	89.1*	9.3	-9.0	14.5	14.9	1.9
COc1ccc(S(=O)(=O)N(C)C[C@@H]2Oc3c(NC(=O)Nc4ccc(C(F)(F)F)cc4)cccc3C(=O)N([C@@H](C)CO)C[C@H]2C)cc1	x	-46.6[16.7 µM]	x	5.0	x	x
Cc1noc(C)c1S(=O)(=O)N(C)C[C@H]1OCCCC[C@H](C)Oc2ccc(NC(=O)Nc3ccc(C(F)(F)F)cc3)cc2C(=O)N([C@H](C)CO)C[C@@H]1C	x	47.4[16.7 µM]	x	x	x	x
CC(=O)[C@@]1(O)Cc2c(O)c3c(c(O)c2[C@H](O[C@H]2C[C@H](N)[C@H](O)[C@H](C)O2)C1)C(=O)c1ccccc1C3=O	93.4*	95.1*	-13.1	104.2*	x	x
CCNC(=O)C[C@@H]1CC[C@@H]2[C@H](COc3ccc(NS(C)(=O)=O)cc3C(=O)N2C)O1	x	7.5[16.7 µM]	x	-2.1	x	x
O=C1C=CCCN1S(=O)(=O)/C=C/c1ccccc1	x	-142.3[16.7 µM]	x	88.6*	x	x
